Measured values as given in the supplement of paper PMC13380429.
A number with no mark means an inactive call.

System: Vero E6 infected with SARS-CoV-2
Assay: inhibition of SARS-CoV-2 cytopathic effect; higher = more antiviral protection, active = above 15
Conditions: 48 h

| SMILES | inhibition of SARS-CoV-2 cytopathic effect (1 nM) | inhibition of SARS-CoV-2 cytopathic effect (8.33 nM) | inhibition of SARS-CoV-2 cytopathic effect (100 nM) | inhibition of SARS-CoV-2 cytopathic effect (833.33 nM) | inhibition of SARS-CoV-2 cytopathic effect (10000 nM) |
| --- | --- | --- | --- | --- | --- |
| Cc1cccc(C)c1NC(=O)CN1CCN(CCCC(c2ccc(F)cc2)c2ccc(F)cc2)CC1 [lidoflazine] | -2.3% | 0.7% | 0.47% | -1.87% | -10.2% |
| COc1ccc(CNCc2cccc3ccccc23)cc1 | -2.74% | -2.35% | -0.58% | -2.06% | -0.83% |
| Cc1ccc2c(c1)=C(c1ccccc1)C(C1=NN(C(=O)CCC(=O)O)C(c3ccc(Br)cc3)C1)C(=O)N=2 (stereo not given) | -0.42% | -0.1% | 2.84% | 3.61% | 0.79% |
| C=CC(=O)N1CCN(C(=O)CNc2cc(I)c(Cl)cc2O)CC1 [K-Ras(G12C)-inhibitor-12] | 3.63% | 2.32% | 7.62% | 24.7% (active) | 30.4% (active) |
| CN1CCC[C@@H]1CCO[C@](C)(c1ccccc1)c1ccc(Cl)cc1 [clemastine] | 3.3% | 4.37% | 2.07% | 0.78% | 0.68% |
| NC(=O)N1CCC(CC(=O)N2CCC([C@H]3c4ncc(Br)cc4CCc4cc(Cl)cc(Br)c43)CC2)CC1 [lonafarnib] | -0.44% | 0.33% | 1.55% | 11.2% | 12.3% |
| Clc1ccc2c(c1)CCc1cccnc1C2=C1CCNCC1 [desloratadine] | 5.47% | 2% | 3.51% | -0.44% | -5.42% |
